Values joined by “and” are separate entries in the source; they are usually repeats but may differ in a detail not shown here. Equal entries are not always repeated. The whole screen tested about 330,000 compounds, of which about 1,900 (0.58%) were called active. Not shown: some 4% with an inconclusive outcome. Rule as the data show it: inconclusive = inhibition above about 70% without an active follow-up result; inactive = below that. These entries were drawn from the full list. Entries with a potency or affinity are not part of this list.
Assay: M. tuberculosis growth inhibition, HTS (AID 449762);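 also: bacterial growth assessed after seven days of incubation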
Conditions: M. tuberculosis H37Rv growth inhibition, 7H9 media; at 25 µM; active compounds read high

Q: Which inhibition does the source give for `Cc1ccc(N2CCN(/N=C/C(Cl)=C/c3ccccc3)CC2)cc1` here?
A: 4.03% (inactive)

Q: With `COc1ccccc1N1CCN(/N=C\c2ccccc2)CC1` as the compound, how does the inhibition read?
A: 4.03% (inactive)

Q: For `Cc1c(C(=O)Nc2ccc3c4c(cccc24)CC3)cccc1[N+](=O)[O-]`, which inhibition is on record?
A: 27.6% (inactive)

Q: With `O=C(Nc1ccc2c3c(cccc13)CC2)c1cccc([N+](=O)[O-])c1` as the compound, how does the inhibition read?
A: -7.19% (inactive)

Q: For `COc1ccc(-c2cc(C)no2)cc1S(=O)(=O)N1CCN(C(=O)c2ccco2)CC1`, which inhibition is on record?
A: -7.17% (inactive)

Q: Which inhibition does the source give for `COc1ccc(CCN=C(N)C(C)c2ccccc2)cc1OC` (centres undefined) here?
A: -10.7% (inactive)

Q: For `CC(C)Cc1ccc(C(C)C(=N)N)cc1` (centres undefined), which inhibition is on record?
A: 6.85% (inactive)

Q: Which inhibition does the source give for `CCOC(=O)c1c(-c2ccc(OC)cc2)csc1NC(=O)CSc1ccccc1` here?
A: 3.36% (inactive)

Q: Which inhibition does the source give for `CCOC(=O)c1c(-c2ccc(Cl)cc2)csc1NC(=O)CNCc1ccco1` here?
A: 3.78% (inactive)

Q: For `COC(=O)c1c(NC(C)=O)sc(C(=O)N2CCOCC2)c1C`, which inhibition is on record?
A: 2.88% (inactive)

Q: Which inhibition does the source give for `COC(=O)c1c(NC(=O)C(C)C)sc(C(=O)N2CCOCC2)c1C` here?
A: -8.29% (inactive)

Q: With `S=C(NCc1ccncc1)Nc1cc(Cl)cc(Cl)c1` as the compound, how does the inhibition read?
A: 69.9% (inactive)

Q: For `O=C(CCc1nnc(CCCc2ccccc2)o1)NCCc1ccccc1`, which inhibition is on record?
A: 3.96% (inactive)

Q: For `CN(C(=O)CCc1nnc(-c2ccc(-c3ccccc3)cc2)o1)C1CCOCC1`, which inhibition is on record?
A: -8.56% (inactive)

Q: With `COC(c1ccccc1)c1nnc(CCC(=O)N(C)CCCC2CCCC2)o1` (centres undefined) as the compound, how does the inhibition read?
A: 3.33% (inactive)

Q: Which inhibition does the source give for `O=C(CCc1nnc(CCCCc2ccccc2)o1)NCCC1CCCCO1` (centres undefined) here?
A: -2.58% (inactive)

Q: For `COc1ccc(C2=CSC3=NCCN23)cc1`, which inhibition is on record?
A: 4.38% (inactive)

Q: With `CCC(=NCc1cccnc1)c1c(O)n(Cc2ccccc2)c(=O)[nH]c1=O` as the compound, how does the inhibition read?
A: -0.2% (inactive)

Q: For `COc1ccc(NC(=O)Cn2c(=O)n(-c3ccccc3)c(=O)c3oc4ccccc4c32)c(OC)c1`, which inhibition is on record?
A: -0.2% (inactive)

Q: With `CC1(C)CC(=O)CC(=Nc2ccc(C(=O)O)cc2)C1` as the compound, how does the inhibition read?
A: 2.32% (inactive)

Q: Which inhibition does the source give for `COc1ccc(OC)c(C(c2nnnn2Cc2ccccc2)N2CCN(C)CC2)c1` (centres undefined) here?
A: 5.62% (inactive)

Q: Which inhibition does the source give for `Cc1ccc(CN2CCN(/N=C\c3cccc([N+](=O)[O-])c3)CC2)cc1` here?
A: 55.9% (inactive)

Q: For `O=[N+]([O-])c1cc(/C=N/N2CCCCC2)ccc1Cl`, which inhibition is on record?
A: 1.34% (inactive)

Q: With `Nc1c2c(nc3ccccc13)CCC2` as the compound, how does the inhibition read?
A: -1.89% (inactive)

Q: With `Nc1c2c(nc3ccn(-c4ccccc4)c(=O)c13)CCCCC2` as the compound, how does the inhibition read?
A: 3.82% (inactive)

Q: With `CCNC(=O)c1nc[nH]c1C(=O)NCC` as the compound, how does the inhibition read?
A: -0.32% (inactive)

Q: For `COc1ccc2c(c1OC)C(=O)N1c3ccccc3COC21` (centres undefined), which inhibition is on record?
A: -4.65% (inactive)

Q: Which inhibition does the source give for `CC1CC(C)CN(C(=O)c2cc3c(=O)n4ccccc4nc3s2)C1` (centres undefined) here?
A: 9.39% (inactive)

Q: Which inhibition does the source give for `COc1cccc(CNS(=O)(=O)c2cccc(S(=O)(=O)N3CCOCC3)c2)c1` here?
A: 5.34% (inactive)

Q: With `COc1ccccc1C1CC(c2ccc(Cl)cc2Cl)Nc2nc(N)nn21` (centres undefined) as the compound, how does the inhibition read?
A: -6.06% (inactive)

Q: With `O=C(COc1ccc(F)cc1)NNC(=O)c1cc2ccccc2oc1=O` as the compound, how does the inhibition read?
A: -1.43% (inactive)

Q: With `O=C(COc1ccccc1)NNC(=O)c1cc2ccccc2oc1=O` as the compound, how does the inhibition read?
A: -4.55% (inactive)

Q: With `CCOc1cc(N2CCOCC2)c(OCC)cc1NC(=O)c1ccc(OC)c(S(=O)(=O)N2CCOCC2)c1` as the compound, how does the inhibition read?
A: -2.5% (inactive)

Q: With `Cc1c(NS(=O)(=O)c2cccc(C(=O)NCc3ccc(Cl)cc3)c2)c(=O)n(-c2ccccc2)n1C` as the compound, how does the inhibition read?
A: -7.86% (inactive)

Q: With `CCOC(=O)c1csc(-c2ccc(OC)c(OC)c2)n1` as the compound, how does the inhibition read?
A: 6.33% (inactive)

Q: With `CCOC(=O)c1csc(N)n1` as the compound, how does the inhibition read?
A: -3.93% (inactive)

Q: Which inhibition does the source give for `O=C(Nc1cccc(Cl)c1)NC1CC2CCC(C1)N2Cc1cccs1` (centres undefined) here?
A: -7% (inactive)

Q: Which inhibition does the source give for `CCOc1ccc(-c2c[n+]3c(n2-c2ccccc2)CCCCC3)cc1` here?
A: -9.73% (inactive)

Q: For `CCOc1ccc(-n2c(-c3ccccc3)c[n+]3c2CCCCC3)cc1`, which inhibition is on record?
A: -7.91% (inactive)

Q: Which inhibition does the source give for `Cc1nc(NC(=O)COC(=O)C2CC2C)c(Cl)cc1Cl` (centres undefined) here?
A: -3.52% (inactive)

Q: With `Cc1ccccc1Nc1nc(N)nc(COC(=O)c2ccccc2)n1` as the compound, how does the inhibition read?
A: -4.25% (inactive)

Q: With `Cc1ccccc1Nc1nc(N)nc(COC(=O)c2ccco2)n1` as the compound, how does the inhibition read?
A: 10.5% (inactive)

Q: With `CC1CN(c2ccc([N+](=O)[O-])c(NCCOc3ccccc3)c2)CCN1` (centres undefined) as the compound, how does the inhibition read?
A: 22.7% (inactive)

Q: With `CC1CN(c2ccc([N+](=O)[O-])c(NCCOc3ccccc3)c2)CC(C)N1` (centres undefined) as the compound, how does the inhibition read?
A: 18.3% (inactive)

Q: With `Cc1csc2nc(O)c(C(=O)NCc3ccc4c(c3)OCO4)c(=O)n12` as the compound, how does the inhibition read?
A: 28.7% (inactive)

Q: With `O=C(NCCC1=CCCCC1)c1c(O)nc2ccccn2c1=O` as the compound, how does the inhibition read?
A: -7.18% (inactive)

Q: For `O=C(NCc1ccc2c(c1)OCO2)c1c(F)c(F)c(F)c(F)c1F`, which inhibition is on record?
A: 4.75% (inactive)

Q: Which inhibition does the source give for `Cc1csc2nc(O)c(C(=O)NCCC3=CCCCC3)c(=O)n12` here?
A: 49.8% (inactive)

Q: With `Cc1ccc(C)c(C(=O)n2cnnc2N)c1` as the compound, how does the inhibition read?
A: -9.61% (inactive)

Q: Which inhibition does the source give for `NC(=O)C1c2ccccc2Oc2ccccc21` here?
A: -5.49% (inactive)

Q: Which inhibition does the source give for `Cc1cc(C)nc(N2CCCC(C(=O)NC(C)C)C2)n1` (centres undefined) here?
A: 0.18% (inactive)

Q: Which inhibition does the source give for `O=C(NC(NC(=S)Nc1cc(Cl)ccc1Cl)C(Cl)(Cl)Cl)c1ccco1` (centres undefined) here?
A: 11.3% (inactive)

Q: For `O=C(Nc1cc(Cl)ccc1Cl)c1ccco1`, which inhibition is on record?
A: -6.05% (inactive)

Q: With `C[C@H](CO)N1C[C@H](C)[C@@H](CN(C)S(=O)(=O)c2cccs2)Oc2ccc(NC(=O)Nc3ccccc3)cc2C1=O` as the compound, how does the inhibition read?
A: -4.72% (inactive)

Q: Which inhibition does the source give for `COc1ccc(NC(=O)Nc2ccc3c(c2)C(=O)N([C@H](C)CO)C[C@H](C)[C@@H](CN(C)S(=O)(=O)c2cccs2)O3)cc1` here?
A: 2.72% (inactive)

Q: Which inhibition does the source give for `CCCc1nc2nc(C)c(NS(=O)(=O)c3ccc(Cl)cc3)c(=O)n2[nH]1` here?
A: -4.54% (inactive)

Q: Which inhibition does the source give for `CC(C)=NNc1nc2c(c(=O)n(C)c(=O)n2C)n1CCc1ccccc1` here?
A: -14.4% (inactive)

Q: For `Cc1ccc(/C=C/S(=O)(=O)NCC(=O)OCC(=O)Nc2ccc(C(N)=O)cc2)cc1`, which inhibition is on record?
A: -3.63% (inactive)

Q: Which inhibition does the source give for `Cc1ccc(/C=C/S(=O)(=O)NCC(=O)OCC(=O)NCc2ccccc2)cc1` here?
A: 6.29% (inactive)

Q: With `O=C(NC1CCSc2ccccc21)c1cc([N+](=O)[O-])ccc1N1CCOCC1` (centres undefined) as the compound, how does the inhibition read?
A: -4.07% (inactive)

Q: Which inhibition does the source give for `Nc1n[nH]c(N)c1N=Nc1ccc(Cl)cc1` here?
A: 0.26% (inactive)

Q: With `Nc1nc(N)c(N=Nc2ccc(Cl)cc2)c(=O)[nH]1` as the compound, how does the inhibition read?
A: 3.75% (inactive)

Q: For `COc1cccc(NC(=O)CSc2ccc3nnc(-c4cccnc4)n3n2)c1`, which inhibition is on record?
A: 6.73% (inactive)

Q: For `O=C(CN(Cc1ccc(F)cc1)C(=O)CNS(=O)(=O)c1ccc(Cl)cc1)NCC1CCCO1` (centres undefined), which inhibition is on record?
A: -7.08% (inactive)

Q: Which inhibition does the source give for `CCC(=O)N1N=C(c2cccs2)CC1c1ccc(C)cc1` (centres undefined) here?
A: -0.72% (inactive)

Q: Which inhibition does the source give for `CCN1CCN(CC(=O)N2N=C(c3cccs3)CC2c2ccc(C)cc2)C(=O)C1=O` (centres undefined) here?
A: 12.5% (inactive)

Q: Which inhibition does the source give for `COc1ccccc1NC(=O)CCc1nnc2ccc(N3CCC4(CC3)OCCO4)nn12` here?
A: -1.86% (inactive)

Q: For `CN1C(=O)CSc2ccc(NC(=O)N3CCOCC3)cc21`, which inhibition is on record?
A: 8.66% (inactive)

Q: For `CCC(=O)Oc1c(S(=O)(=O)c2ccc(C)cc2)c(C)nn1C(C)(C)C`, which inhibition is on record?
A: 11.5% (inactive)

Q: With `COc1ccc(Cc2nnc(SCC(=O)Nc3ccccc3C)n(N)c2=O)cc1` as the compound, how does the inhibition read?
A: -1.95% (inactive)

Q: Which inhibition does the source give for `CCOc1ccc(Cc2nnc(SCC(=O)Nc3ccc(OC)cc3)n(N)c2=O)cc1` here?
A: 0.84% (inactive)

Q: Which inhibition does the source give for `N#Cc1c(N)n[nH]c1CCCN` here?
A: 0.78% (inactive)

Q: With `O=C(O)c1cc(Cl)nc2ccccc12` as the compound, how does the inhibition read?
A: 2.9% (inactive)

Q: For `Nc1c2ccccc2nc2ccccc12`, which inhibition is on record?
A: -8.85% (inactive) and 58.8% (inactive)

Q: For `CCCCOc1ccc(OCCNC(=O)C2CCCN2C(=O)Nc2ccccc2)cc1` (centres undefined), which inhibition is on record?
A: 8.66% (inactive)

Q: For `COc1cc(C(=S)N2CCOCC2)cc(OC)c1OC(=O)c1ccc(C)cc1`, which inhibition is on record?
A: 8.19% (inactive)

Q: With `CCCc1nc2ccccc2c(C(=O)O)c1CC` as the compound, how does the inhibition read?
A: 2.61% (inactive)

Q: Which inhibition does the source give for `COc1cc2c(cc1OC)C1(Nc3c-2c(C)nn3-c2ccccc2)C(=O)Nc2ccccc21` (centres undefined) here?
A: 9.01% (inactive)

Q: For `COc1cc2c(cc1OC)C1(NCC2)C(=O)Nc2ccccc21` (centres undefined), which inhibition is on record?
A: 4.39% (inactive)

Q: With `COC(=O)c1sc(-c2ccccc2)cc1NC(=O)c1cc(OC)cc(OC)c1` as the compound, how does the inhibition read?
A: 6.45% (inactive)

Q: Which inhibition does the source give for `Cc1cccc(C)c1-n1c(C)nn(Cc2ccc([N+](=O)[O-])cc2)c1=O` here?
A: -15.4% (inactive)

Q: For `C(=N\Nc1nc2ccccc2[nH]1)/c1ccc2c(c1)OCCO2`, which inhibition is on record?
A: 12.1% (inactive)

Q: Which inhibition does the source give for `C(=N\Nc1ccccn1)/c1ccc2c(c1)OCCO2` here?
A: -4.47% (inactive)

Q: For `O=C(NN1C(=O)NC2(CCCCC2)C1=O)c1ccc(-c2ccc([N+](=O)[O-])cc2)o1`, which inhibition is on record?
A: 4.8% (inactive)

Q: For `CCOC(=O)C1CCCN(S(=O)(=O)c2cccc3cccnc23)C1` (centres undefined), which inhibition is on record?
A: -4.82% (inactive)

Q: With `O=C1N(CCCN2C(=O)C3(OCCO3)c3ccccc32)c2ccccc2C12OCCO2` as the compound, how does the inhibition read?
A: -3.19% (inactive)

Q: For `O=C1N(CCCCN2C(=O)C3(OCCO3)c3ccccc32)c2ccccc2C12OCCO2`, which inhibition is on record?
A: -3.23% (inactive)

Q: With `O=C1O[C@@H]([C@H](O)CO)C(O)=C1O` as the compound, how does the inhibition read?
A: -0.84% (inactive)

Q: Which inhibition does the source give for `Cn1c(C(=O)NCc2ccc3c(c2)OCO3)cc2sccc21` here?
A: 9.66% (inactive)

Q: With `CN1OC(c2ccccc2)=C(CO)C1c1ccccc1` (centres undefined) as the compound, how does the inhibition read?
A: -1.69% (inactive)

Q: For `COc1ccc(-c2c(-c3ccc(OC)c(C)c3O)n[nH]c2C)cc1`, which inhibition is on record?
A: 10.4% (inactive)

Q: For `O=C(NCc1ccc(Cl)cc1)c1ccc(CSc2nc3ccncc3[nH]2)cc1`, which inhibition is on record?
A: 5.93% (inactive)

Q: Which inhibition does the source give for `O=C(c1ccc(CSc2nc3ccncc3[nH]2)cc1)N1CCN(c2cccc(Cl)c2)CC1` here?
A: 60.3% (inactive)

Q: With `O=C(c1ccco1)N1CCCC(c2nc3c(nnn3Cc3cccc(Cl)c3)c(=O)[nH]2)C1` (centres undefined) as the compound, how does the inhibition read?
A: -2.33% (inactive)
